Measurements from PubChem BioAssay (Tox21).
Several values for one entry are separate records, joined by “and”; a condition that tells them apart may be missing. Equal entries are not always repeated. Inconclusive results are not listed. More than one record can exist for a structure, and the calls need not agree. Activity calls are given as the source filed them. Unless noted, the call rests on the fitted dose curve; in most records, active means well fitted curve in the direction sought with a large enough effect in the repeat runs; inconclusive means weak or mixed curves; inactive means no such curve, though single readings can be large; an effect the other way counts as inactive or inconclusive.

Tests used:
[1] = qHTS assay to identify small molecule agonists of the hypoxia (HIF-1) signaling pathway - cell viability counter screen (AID 1224844; calls by dose curve; further: on the % scale 0 is the no-effect control and ±100 the full control effect; nearly all actives have a fitted effect of over 50% in size)
In short: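 ME-180 HRE-bla cells, 2,000/well, 0.5% dialyzed FBS; 5 hr settle, 17 hr compound at 37C/5% CO2; CCF4-AM reporter read first, then CellTiter-Glo luminescence after 30 min RT.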

[2] = qHTS assay to identify small molecule agonists of H2AX (AID 1224845; active means well fitted activation curve with a large enough effect in the signal ratio in the repeat runs, not every such curve was filed as active; the % refers to the signal ratio; further: on the % scale 0 is the no-effect control and ±100 the full control effect)
In short: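 Wild-type CHO-K1 cells plated overnight, then exposed 3 hr at 37C to compounds at 15 concentrations (0.76% DMSO). Lysed, then HTRF anti-pH2AX(S139)-cryptate/anti-H2AX-d2 detection after 24 hr at room temperature; emissions 665 and 620 nm.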

[3] = qHTS assay to identify small molecule agonists of H2AX - cell viability counter screen (AID 1224847; calls by dose curve; further: top concentration of the series differs between compounds; on the % scale 0 is the no-effect control and ±100 the full control effect; nearly all actives have a fitted effect of over 30% in size)
In short: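 Quantitative HTS viability measurement: CHO-K1 wild-type cells in serum (10% FBS) medium, short 3 hr drug exposure at 37C with 0.76% DMSO, CellTiter-Glo luminescent detection.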

[4] = qHTS RealTime-Glo MT Cell Viability Assay in HepG2 cells - 24 hour (AID 1224867); further: on the % scale 0 is the no-effect control and ±100 the full control effect; nearly all actives have a fitted effect of over 50% in size
In short: (§1)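 HepG2 cells were seeded at 600 cells/well together with NanoLuc luciferase and a cell-permeant prosubstrate, preincubated 5 h at 37 C/5% CO2, then pin-dosed with compounds in DMSO. Nonlytic luminescence from viable cells was read at each time point.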

[5] = qHTS RealTime-Glo MT Cell Viability Assay in HEK293 cells - 32 hour (AID 1224868); further: top concentration of the series differs between compounds; on the % scale 0 is the no-effect control and ±100 the full control effect; nearly all actives have a fitted effect of over 50% in size
In short: (§2)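 HEK293 cells were seeded at 600 cells/well together with NanoLuc luciferase and cell-permeant prosubstrate, preincubated 5 h at 37 C/5% CO2, then given compound in DMSO by pintool. Luminescence from viable-cell prosubstrate reduction was read repeatedly over 40 h.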

[6] = A CellTox Green Cytotoxicity Assay to monitor cytotoxicity in HEK293 cells - 0 hour (AID 1224869); further: on the % scale 0 is the no-effect control and ±100 the full control effect; nearly all actives have a fitted effect of over 50% in size
In short: (§3)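 Nonlytic real-time cytotoxicity: HEK293 + CellTox Green reagent plated, 5 h preincubation, pintool compound addition (23 nL in DMSO), 37 C for 40 h, fluorescence measured at successive time points.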

[7] = A CellTox Green Cytotoxicity Assay to monitor cytotoxicity in HEK293 cells - 40 hour (AID 1224871); further: on the % scale 0 is the no-effect control and ±100 the full control effect; nearly all actives have a fitted effect of over 45% in size
In short: as §3

[8] = qHTS RealTime-Glo MT Cell Viability Assay in HEK293 cells - 16 hour (AID 1224872)
In short: as §2

[9] = qHTS RealTime-Glo MT Cell Viability Assay in HepG2 cells - 8 hour (AID 1224873); further: on the % scale 0 is the no-effect control and ±100 the full control effect; nearly all actives have a fitted effect of over 55% in size
In short: (§4)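 HepG2 cells mixed with RealTime-Glo MT reagents (NanoLuc plus cell-permeant prosubstrate) were seeded at 600 cells/well, incubated 5 h at 37 C/5% CO2, then pinned with compounds in DMSO; nonlytic luminescence tracked viability during 40 h treatment.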

[10] = qHTS RealTime-Glo MT Cell Viability Assay in HEK293 cells - 40 hour (AID 1224874); details: RealTime-Glo luminescence; max response: stronger effect = lower value
In short: (§5)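 Cells were seeded together with NanoLuc luciferase and a prosubstrate that viable cells reduce to a luciferase substrate. After a 5 h incubation at 37 C/5% CO2, compounds were added and luminescence was measured repeatedly during 40 h of treatment.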

[11] = A CellTox Green Cytotoxicity Assay to monitor cytotoxicity in HEK293 cells - 24 hour (AID 1224875); further: on the % scale 0 is the no-effect control and ±100 the full control effect; nearly all actives have a fitted effect of over 45% in size
In short: as §3

[12] = A CellTox Green Cytotoxicity Assay to monitor cytotoxicity in HepG2 cells - 16 hour (AID 1224876); further: on the % scale 0 is the no-effect control and ±100 the full control effect; nearly all actives have a fitted effect of over 45% in size
In short: (§6)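 Read-out is fluorescence of a cyanine dye excluded from live cells that stains DNA of dead HepG2 cells, with signal proportional to cytotoxicity. Plates were read at 0, 8, 16, 24, 32 and 40 h after compound addition.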

[13] = qHTS RealTime-Glo MT Cell Viability Assay in HepG2 cells - 32 hour (AID 1224877); further: on the % scale 0 is the no-effect control and ±100 the full control effect; nearly all actives have a fitted effect of over 55% in size
In short: as §1

[14] = A CellTox Green Cytotoxicity Assay to monitor cytotoxicity in HepG2 cells - 24 hour (AID 1224878); further: nearly all actives have a fitted effect of over 45% in size; further: potency means the concentration at half of the fitted maximal effect; on Cytotoxicity: on the % scale 0 is the no-effect control and ±100 the full control effect
In short: as §6

[15] = A CellTox Green Cytotoxicity Assay to monitor cytotoxicity in HepG2 cells - 40 hour (AID 1224879); further: nearly all actives have a fitted effect of over 40% in size; further: potency means the concentration at half of the fitted maximal effect
In short: as §6

[16] = qHTS RealTime-Glo MT Cell Viability Assay in HEK293 cells - 0 hour (AID 1224880)
In short: as §5

[17] = qHTS assay to identify small molecule antagonists of the estrogen related receptor (ERR) signaling pathway from Tox21 library (AID 1224848)
In short: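 Screening used an ERR reporter line supplied by NTP, exposed for 18 h at 37 C to library compounds delivered in DMSO. Signal was luciferase luminescence developed with ONE-Glo at room temperature for 30 min.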

[18] = qHTS assay to identify small molecule agonists of the estrogen related receptor (ERR) signaling pathway from Tox21 library (AID 1224849; calls by dose curve; further: on the % scale 0 is the no-effect control and ±100 the full control effect; nearly all actives have a fitted effect of over 15% in size); details: ERR reporter cell line, ONE-Glo luciferase, 18 h
In short: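 ERR cells, 6 h pre-incubation 37 C/5% CO2; cpd in DMSO pinned; 18 h 37 C; ONE-Glo added, 30 min RT; luminescence read. Agonist mode, qHTS.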

[19] = qHTS RealTime-Glo MT Cell Viability Assay in HepG2 cells - 40 hour (AID 1224870)
In short: as §4

[20] = qHTS assay to identify small molecule agonists of the hypoxia (HIF-1) signaling pathway (AID 1224846; active means well fitted activation curve with a large enough effect in the signal ratio in the repeat runs, not every such curve was filed as active; the % refers to the signal ratio; further: on the % scale 0 is the no-effect control and ±100 the full control effect)
In short: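 Cell line: CellSensor HRE-bla ME-180; 2,000 cells/well; 0.5% dialyzed FBS; 5 h preincubation; DMSO compound pin transfer; 17 h, 37C, 5% CO2; CCF4-AM added; bla FRET signal scored for activation.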

COc1c2ccoc2cc2oc(=O)ccc12
inactive: Potency [1] | Potency [2] | Potency [3] | Potency [4] | Potency [5] | Potency [6] | Potency [7] | Potency [8] | Potency [9] | max response [10] -25.5% and -38.4% | Potency [11] | Potency [12] | Potency [13] | Potency [14] | Potency [15] | Potency [16]

Cc1cccc(C)c1[N+](=O)[O-]
inactive: Potency [1] | Potency [2] | Potency [3] | Potency [5] | Potency [6] | Potency [8] | Potency [9] | Potency [11] | Potency [12] | Potency [13] | Potency [14] | Potency [15] | Potency [16]

Nc1nc(N)c2nc(-c3ccccc3)c(N)nc2n1
54.9 µM (active) and inactive: Potency [14]
active: Potency [17] 24.6 µM and 21.7 µM | Potency [15] 49.5 µM and 49 µM
inactive: Potency [1] | Potency [3] | activity change, positive = activation ([18]; at 42.5 µM (top of the series)) -33.8% | activity change, positive = activation ([18]; at 92.4 µM (top of the series)) -44.9% and -45.9% | Potency [5] | Potency [6] | Potency [19] | Potency [7] | Potency [8] | Potency [9] | Potency [11] | Potency [13] | Potency [16]

CCCCCCCCO
inactive: Potency [1] | Potency [2] | Potency [3] | Potency [5] | Potency [6] | Potency [19] | Potency [7] | Potency [8] | Potency [9] | Potency [11] | Potency [13] | Potency [14] | Potency [15] | Potency [16]

O=C(Cl)c1ccc(C(=O)Cl)cc1
inactive: Potency [1] | Potency [2] | Potency [3] | Potency [5] | Potency [6] | Potency [19] | Potency [7] | Potency [8] | Potency [9] | max response [10] -18.9% and 3.42% | Potency [11] | Potency [13] | Potency [14] | Potency [15] | Potency [16]

CCCOC(=O)NCCCN(C)C
inactive: Potency [1] | Potency [2] | Potency [3] | Potency [4] | Potency [5] | Potency [6] | Potency [8] | Potency [9] | max response [10] 3.11% and 1.66% | Potency [11] | Potency [12] | Potency [13] | Potency [14] | Potency [15] | Potency [16]

O=C(O)C1=NN(c2ccc(S(=O)(=O)O)cc2)C(=O)C1
inactive: Potency [1] | outcome [20] | Potency [3] | Potency [4] | Potency [5] | Potency [6] | Potency [19] | Potency [7] | Potency [8] | Potency [9] | max response [10] 6.57% and 2.54% | Potency [11] | Potency [13] | Potency [14] | Potency [15] | Potency [16]

CCn1cc(C(=O)O)c(=O)c2cc3c(cc21)OCO3
inactive: Potency [1] | Potency [2] | Potency [3] | Potency [4] | Potency [5] | Potency [6] | Potency [19] | Potency [8] | Potency [9] | max response [10] 10.2% and 3.68% | Potency [11] | Potency [12] | Potency [13] | Potency [14] | Potency [15] | Potency [16]

N[C@@H](Cc1cc(I)c(Oc2ccc(O)c(I)c2)c(I)c1)C(=O)O
inactive: Potency [1] | outcome [20] | Potency [3] | Potency [5] | Potency [6] | Potency [7] | Potency [8] | Potency [9] | max response [10] -20.1% and -17.6% | Potency [11] | Potency [12] | Potency [13] | Potency [14] | Potency [15]
